# Abeta rescue = qHTS for compounds that reverse cellular toxicity of Amyloid beta (A-beta) peptide in yeast: Primary Screen; yeast expressing A-beta42, growth rescue, OD600, 48 h; response scale: 0% DMSO, 100% iron-clioquinol control; Potency, µM (doses to about 46.1 µM), most hits filed as activators; actives 0.063% (n = 410,000); AID 1347071, 2019; further: nearly all actives have a fitted effect of over 55% in size
#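 Yeast growth medium received pinned compounds, then yeast cells expressing toxic A-beta were added; plates incubated at 30 C for 48 hr. Growth read as absorbance at 600 nm, normalized to DMSO and equimolar FeCl3 plus clioquinol controls.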
# PTHR1 agonist = qHTS for PTHR1 Agonists: Primary Screen | Parathyroid hormone/parathyroid hormone-related peptide receptor (Homo sapiens), Q03431 | HEK293 GP2 PTHR1 cells, GloSensor cAMP luminescence, 1 h | Potency, µM (highest dose often 115 µM), usual class: activators | actives 0.075% (n = 410,000) | AID 743266, 2014; further: nearly all actives have a fitted effect of over 55% in size
# Target sequence (Q03431 whole entry, looked up): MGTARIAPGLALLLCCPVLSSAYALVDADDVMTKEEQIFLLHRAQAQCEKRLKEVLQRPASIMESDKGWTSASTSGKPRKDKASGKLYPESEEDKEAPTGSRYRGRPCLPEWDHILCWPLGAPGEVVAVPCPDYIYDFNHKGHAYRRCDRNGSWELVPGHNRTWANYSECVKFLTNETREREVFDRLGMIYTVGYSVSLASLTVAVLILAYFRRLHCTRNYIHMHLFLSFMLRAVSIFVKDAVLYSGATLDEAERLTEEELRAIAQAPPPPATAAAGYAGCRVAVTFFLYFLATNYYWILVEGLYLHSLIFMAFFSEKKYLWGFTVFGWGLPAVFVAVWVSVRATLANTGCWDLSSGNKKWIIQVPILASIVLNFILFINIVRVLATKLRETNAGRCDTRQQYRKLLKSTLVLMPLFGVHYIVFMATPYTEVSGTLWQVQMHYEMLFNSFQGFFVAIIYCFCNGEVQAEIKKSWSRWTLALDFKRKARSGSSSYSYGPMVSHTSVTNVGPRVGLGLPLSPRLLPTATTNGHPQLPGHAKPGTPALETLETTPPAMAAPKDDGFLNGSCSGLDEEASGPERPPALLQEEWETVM
#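 HEK-293-derived GP2 cells expressing PTHR1 and a GloSensor cAMP reporter, 3,000/well, plated overnight, given luciferin plus IBMX (each 0.5 mM as added) for 1 h at 37 °C, then compound for 1 h at 37 °C. Luminescence was read after 15 min at room temperature.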
# aSyn yeast inh = qHTS of alpha-syn Inhibitors; Yeast expressing alpha-synuclein, growth rescue, BacTiter-Glo, 24 h; Potency, µM (series often up to 46.1 µM), hits mostly activators; actives 0.14% (n = 370,000); further: nearly all actives have a fitted effect of over 65% in size
#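 Screening used galactose-induced yeast with toxic alpha-synuclein levels, exposed to compound for 24 hr at 30 deg C. Cell growth, read with BacTiter-Glo luminescence, gave the measured signal.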
# FUS yeast rescue = qHTS for Suppressors of FUS Proteinopathy: Primary screen using FUS-linked yeast assay | S. cerevisiae FUS-expressing, growth rescue, OD600, 24 h | Potency, µM (top dose mostly 76.6 µM), most hits filed as activators | actives 0.24% (n = 390,000); further: nearly all actives have a fitted effect of over 55% in size
#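 Quantitative HTS measuring growth restoration of FUS-toxic yeast. Galactose-induced cells (OD 0.005) were exposed 24hr at 30C to compounds at several concentrations, then absorbance at 600 nm was recorded.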
# TDP-43 yeast inh = qHTS of TDP-43 Inhibitors. TDP-43 expressing yeast growth rescue, BacTiter-Glo, 24 h. Potency, µM (highest dose often 46.1 µM), most hits filed as activators. actives 1.8% (n = 410,000); further: nearly all actives have a fitted effect of over 50% in size
#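 Yeast cells expressing TDP-43 under galactose induction are exposed to compounds for 24 hr at 30 deg C. BacTiter-Glo luminescence measures growth, so protective compounds score as activators.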
# LDHA block = qHTS assay for inhibitors of human lactate dehydrogenase. L-lactate dehydrogenase A chain (Homo sapiens), P00338. purified LDHA, NADH/diaphorase-resazurin fluorescence; hits give low values. activity change, % (values are at about 110 or 230 µM). actives 0.15% (n = 480,000); in the data active means activity change below about -30%; inconclusive means mostly about -25% to -30%
#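 Remaining NADH was detected by diaphorase (0.133 mg/mL) converting 37 µM resazurin to fluorescent resorufin, read at 0 and 20 minutes. The preceding 5-minute room-temperature reaction used 2 nM LDHA, 0.2 mM sodium pyruvate and 0.06 mM NADH at pH 7.4.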
# Hits are given with their value; 0 = inactive; ? = inconclusive; - = not tested or not shown; ! = not active in a repeat. A selection: hits, their analogues and other compounds. The true share with any hit is near 1.9%. Unless noted, the call rests on the fitted dose curve; in most records, active means well fitted curve in the direction sought with a large enough effect; inconclusive means small, poorly fitted or top-dose-only effect, or another doubt; inactive means no such curve, though single readings can be large; an effect the other way counts as inactive or inconclusive.
SMILES,Abeta rescue,PTHR1 agonist,aSyn yeast inh,FUS yeast rescue,TDP-43 yeast inh,LDHA block
CCOC(=O)C1CCC(CNC(=O)Nc2c(NC3CCCCC3)c3ccccc3oc2=O)CC1 (stereo not given),-,-,-,-,-,0
Cc1ccc(C)c(NC(=O)c2cnc(N3CCCC3)nc2C)c1,0,0,-,0,14.1µM,0
Cc1ccc(C(=O)/C(C#N)=C/c2ccc(OCc3ccccc3Cl)cc2)cc1,-,-,-,-,-,0
COc1ccccc1CNC(=O)c1cnc(N2CCCC2)nc1C,0,0,-,0,?,0
O=C(COCc1cc(-c2ccc3c(c2)OCO3)on1)N1CCN(c2cccc(C(F)(F)F)c2)CC1,0,0,0,0,35.5µM!,0
CCCC(=O)Oc1c(Sc2ccc(C)cc2)c(C)nn1-c1ccccc1,0,0,-,0,11µM,0
O=C(/C=C/c1ccco1)NC(=S)NNC(=O)c1ccco1,?,0,11µM,0,?,0
Cc1ccc2sc(NNC(=O)C3COc4ccccc4O3)nc2c1C (stereo not given),0,0,0,0,7.08µM,0
CCCCOC(=O)c1ccc(Nc2ncnc3nc[nH]c23)cc1,0,0,0,0,0,0
O=[N+]([O-])c1nn(-c2ccc3c(c2)OCCO3)n(O)c1=NCc1ccc(F)cc1,0,0,0,-,0,0
O=C(O)c1ccc2c(c1)C(=O)/C(=C\c1ccco1)C2=O,0,0,0,0,0,0
COc1ccc(Nc2nc(N)nc(CSC(=S)N3CCCCC3)n2)cc1,0,0,0,0,0,0
COc1ccccc1CN1CCN(C(=O)c2ccncc2)CC1,0,0,0,0,0,-30
Cc1cccc(N(C)c2nc3ccc(C)cc3n3cnnc23)c1,0,0,-,0,13µM,0
COc1cc(CNc2ncnc3c2ncn3[C@H]2CN(Cc3cccc(C(F)(F)F)c3)C[C@@H](COC(C)=O)O2)cc(OC)c1OC,0,0,0,20µM,0,0
N#CCC(=O)Nc1nc(-c2ccc3c(c2)OCCO3)cs1,0,0,0,0,0,0
CCCC1(C)C(C#N)(C#N)C1(C#N)C#N,-,-,15µM,-,-,-
c1ccc(CSc2ncccn2)cc1,0,0,0,0,0,0
CSc1cc(-c2ccncc2)nc(-c2ccc(Cl)cc2)c1,0,0,0,0,11µM,0
CCn1nccc1-c1cc(C(=O)O)c2ccc(C)c(C)c2n1,-,-,-,-,-,0
Cc1ccc(-c2cnc(-c3ccncc3)o2)cc1,0,0,0,0,16µM,0
CC(=O)NC(C)CCc1ccccc1 (stereo not given),0,0,0,?,0,0
COC(=O)c1cccc(CN2C(=O)C(C)Oc3ccc(C)cc32)c1 (stereo not given),0,0,0,0,18µM,0
CN(Cc1ccccc1)c1ccc(C(=O)O)cc1[N+](=O)[O-],0,0,0,0,15.8µM,0
CCOc1ccccc1NC(=O)C(NCCN(C)C)c1ccccc1 (stereo not given),0,0,0,0,0,-41
SMILES,Abeta rescue,PTHR1 agonist,aSyn yeast inh,FUS yeast rescue,TDP-43 yeast inh,LDHA block
CSc1nc(N)c2c(n1)NC1=C(C(=O)CC(C)(C)C1)C2c1cccnc1 (stereo not given),-,-,-,-,-,0
FC(F)(F)c1ccc(-c2nnc(-c3cccnc3)o2)cc1,0,0,0,0,12.6µM,0
Cc1ccnc(NC(=O)c2cccc(S(=O)(=O)N3CCCc4ccccc43)c2)c1,0,0,0,0,22.4µM,0
COc1ccc2nc(NC(C)=O)sc2c1,0,0,0,0,0,0
CCOc1ccc(NS(=O)(=O)c2ccc(-c3cnc(C4CC4)o3)cc2)cc1,-,0,?,?,35.5µM,0
O=[N+]([O-])c1nn(-c2ccc3c(c2)OCCO3)n(O)c1=NCCC1=CCCCC1,0,0,0,0,14.1µM,0
CS(=O)(=O)Nc1cccc(-c2cc(NC=O)c3ncc(-c4ccc(F)cc4)n3c2)c1,0,0,0,?,0,0
COc1ccc(-c2nnc(-c3ccc(N)cc3)o2)cc1,0,0,0,0,10µM,0
COc1ccccc1C(=O)CSc1ccccc1Cl,-,-,-,-,-,0
CCCC(=O)Nc1nc2ccc(CCC(=O)N3CCN(c4ccccc4F)CC3)cc2s1,-,-,-,-,-,0
O=[N+]([O-])c1ccc(N2CCN(Cc3ccccc3)CC2)s1,0,0,0,0,0,0
CCOc1ccc(C2=CC(c3cc(Br)ccc3F)n3ncnc3N2)cc1Cl (stereo not given),0,0,-,0,35.5µM,0
COc1ccccc1/C=C1/C(=O)ON=C1C,0,0,0,0,14.1µM,0
CSc1ncccc1C(=O)OCC(=O)NCCCc1ccccc1,0,0,0,0,17.8µM,0
COc1ccc2nc(N3CCCC3)c(C#N)cc2c1,0,0,0,0,0,0
COc1cc(/C=C2\C(=O)ON=C2c2ccccc2)cc(OC)c1OC,0,0,0,0,?,-36
CC(=O)N(C(C)=O)c1ncnc2c1c(-c1ccc(Cl)cc1)nn2C(C)(C)C,0,0,0,0,0,-47.7
O=C(O)c1ccc2c(c1)C(=O)N(CCC1=CCCCC1)C2=O,0,?,0,0,0,0
CC(=O)C1=C(C)NC(SCC(=O)c2ccc(Cl)c(Cl)c2)=C(C#N)C1c1ccco1 (stereo not given),0,0,0,0,0,0
CC1(C)CC(=O)C2=C(C1)OC(c1ccccc1)(C(C)(C)C)NC2=O (stereo not given),-,-,-,-,-,0
Cc1cc(O)c2c(CN3CCN(Cc4ccccc4)CC3)cc(=O)oc2c1,0,0,0,0,0,-31.3!
N#Cc1cc2c(nc1SCC(=O)O)CCCC2,0,0,0,0,0,0
CCCCCCCOc1ccc(OC(=O)c2ccc(OCCCCCC)cc2)cc1,-,-,-,-,-,0
COc1ccc(-c2nc3ccc(Br)cn3c2Cc2cccc(F)c2)cc1OC,0,0,0,0,14.1µM,0
O=C(c1cccc(Cl)c1)N1CCN(Cc2ccncc2)CC1,0,0,0,0,0,-31
CN=c1scc(-c2cccs2)n1/N=C/c1ccccc1O,0,0,0,-,0,0
CCN(CC)S(=O)(=O)c1ccc(Cl)c(C(=O)NC(C)c2cc3ccccc3o2)c1 (stereo not given),-,-,-,-,-,0
CSc1ccccc1NC(=O)COc1ccc(Cl)cc1C,0,0,0,-,16µM,0

# Screens: PubChem, National Center for Advancing Translational Sciences (NCATS)
